The text below walks through data of article PMC8384837, “Expanding the binding specificity for RNA recognition by a PUF domain”.

Common to all, as to assay: yeast three-hybrid, YBZ-1, SC-Leu-His + 0.5 mM 3-AT, 4 days
Holding throughout (conditions): tags: N-Gal4 AD-HA kept; label: inside an RPR1-promoter hybrid RNA with tandem MS2 sites; ssRNA

In one experiment the target is PUM1 PUF domain R5-KKL (Homo sapiens, UniProt Q14671 828-1176, C1007K;R1008K;Q1011L). The procedure, abridged: (§1)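 The interaction score is the log change in variant frequency from input to selection. Scores were computed in log2 with a pseudocount of 1 for absent variants, using Illumina sequencing of PCR-amplified repeat regions. The input came from four days on SC-Leu and the selection from four days on SC-Leu-His + 0.5 mM 3-AT. The cells were strain YBZ-1 (LexA–MS2 coat fusion, HIS3 reporter) co-expressing Pumilio-1 PUF domain libraries and matching RNA elements from a centromeric plasmid.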

The target of the next experiment is PUM1 PUF domain R5-EKC (Homo sapiens, UniProt Q14671 828-1176, C1007E;R1008K;Q1011C). The gist of the method:
as §1

A further experiment deals with PUM1 PUF domain R5-NRF (Homo sapiens, UniProt Q14671 828-1176, C1007N;Q1011F). The procedure, abridged:
as §1

A further experiment has as its target PUM1 PUF domain R3-RST (Homo sapiens, UniProt Q14671 828-1176, C935R;R936S;Q939T). The gist of the method:
as §1

Another experiment addresses PUM1 PUF domain R3-RDR (Homo sapiens, UniProt Q14671 828-1176, C935R;R936D;Q939R). The gist of the method:
as §1

The target of another experiment is PUM1 PUF domain R5-KWG (Homo sapiens, UniProt Q14671 828-1176, C1007K;R1008W;Q1011G). The gist of the method:
as §1

The target in the next experiment is PUM1 PUF domain R5-RGD (Homo sapiens, UniProt Q14671 828-1176, C1007R;R1008G;Q1011D). The gist of the method:
as §1

For a further experiment, the target named is PUM1 PUF domain R5-DFW (Homo sapiens, UniProt Q14671 828-1176, C1007D;R1008F;Q1011W). The gist of the method:
as §1

Another experiment concerns the target PUM1 PUF domain R1-RVV (Homo sapiens, UniProt Q14671 828-1176, S863R;R864V;Q867V). The procedure, abridged:
as §1

The next experiment has as its target PUM1 PUF domain R1-YQR (Homo sapiens, UniProt Q14671 828-1176, S863Y;R864Q;Q867R). The procedure, abridged: as §1
In another experiment the target is PUM1 PUF domain R8-RWV (Homo sapiens, UniProt Q14671 828-1176, N1122R;Y1123W;Q1126V). The gist of the method: as §1
The target in the next experiment is PUM1 PUF domain R8-KFP (Homo sapiens, UniProt Q14671 828-1176, N1122K;Y1123F;Q1126P). The procedure, abridged: as §1
The next experiment has as its target PUM1 PUF domain R5-GQS (Homo sapiens, UniProt Q14671 828-1176, C1007G;R1008Q;Q1011S). The gist of the method: as §1
The target of another experiment is PUM1 PUF domain R3-DRL (Homo sapiens, UniProt Q14671 828-1176, C935D;Q939L). The gist of the method: as §1
In another experiment the target is PUM1 PUF domain R4-DFA (Homo sapiens, UniProt Q14671 828-1176, N971D;H972F;Q975A). The gist of the method: as §1
The target in a further experiment is T1, PUM1 PUF domain R6-SFR (Homo sapiens, UniProt Q14671 828-1176, N1043S;Y1044F;Q1047R).
T1 sequence: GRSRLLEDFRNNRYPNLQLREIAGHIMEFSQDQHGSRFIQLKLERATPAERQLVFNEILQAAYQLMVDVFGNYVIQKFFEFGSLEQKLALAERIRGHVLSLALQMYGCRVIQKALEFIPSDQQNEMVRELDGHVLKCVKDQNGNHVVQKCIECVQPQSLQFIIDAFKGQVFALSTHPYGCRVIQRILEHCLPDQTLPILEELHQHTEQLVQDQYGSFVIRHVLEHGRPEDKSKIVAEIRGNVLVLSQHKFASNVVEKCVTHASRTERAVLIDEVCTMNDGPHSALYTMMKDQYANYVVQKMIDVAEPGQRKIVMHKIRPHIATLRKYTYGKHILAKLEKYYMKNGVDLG
The procedure, abridged: as §1

The target of a further experiment is PUM1 PUF domain R3-SLE (Homo sapiens, UniProt Q14671 828-1176, C935S;R936L;Q939E). The gist of the method: as §1
In another experiment the target is PUM1 PUF domain R7-GVK (Homo sapiens, UniProt Q14671 828-1176, S1079G;N1080V;E1083K). The procedure, abridged:
as §1

A further experiment concerns the target PUM1 PUF domain R7-GTR (Homo sapiens, UniProt Q14671 828-1176, S1079G;N1080T;E1083R). The gist of the method: as §1
A further experiment has as its target PUM1 PUF domain R5-KHT (Homo sapiens, UniProt Q14671 828-1176, C1007K;R1008H;Q1011T). The gist of the method:
as §1

As to “GGCUAGAACUAGUGGAUCCCCCGGCGCCCGGCGGCUCGAGCCCGGGUAAGUGUUAAUAGUCUGCAUGCCGCCGGGCGCCAUGCCUGCAGGUCGACUCUAGAAAACAUG”, the results for the binding signal with PUM1 PUF domain R5-KKL, in the experiment with PUM1 PUF domain R5-EKC and with PUM1 PUF domain R5-NRF were 2.25 log2 enrichment (interaction score), 2.3 log2 enrichment (interaction score) and 5.64 log2 enrichment (interaction score), respectively.
Regarding “GGCUAGAACUAGUGGAUCCCCCGGCGCCCGGCGGCUCGAGCCCGGGUAAGUGUAAUUAGUCUGCAUGCCGCCGGGCGCCAUGCCUGCAGGUCGACUCUAGAAAACAUG”, the binding signal with PUM1 PUF domain R3-RST is 2.83 log2 enrichment (interaction score); with PUM1 PUF domain R3-RDR, 4.8 log2 enrichment (interaction score).
Regarding “GGCUAGAACUAGUGGAUCCCCCGGCGCCCGGCGGCUCGAGCCCGGGUAAGUGUCAAUAGUCUGCAUGCCGCCGGGCGCCAUGCCUGCAGGUCGACUCUAGAAAACAUG”, the binding signal was 2.13 log2 enrichment (interaction score) in the experiment with PUM1 PUF domain R5-KKL; 2.59 log2 enrichment (interaction score) with PUM1 PUF domain R5-EKC; 4.46 log2 enrichment (interaction score) with PUM1 PUF domain R5-KWG; 3.87 log2 enrichment (interaction score) with PUM1 PUF domain R5-RGD; 2.86 log2 enrichment (interaction score) with PUM1 PUF domain R5-DFW.
For the sequence “GGCUAGAACUAGUGGAUCCCCCGGCGCCCGGCGGCUCGAGCCCGGGUAAGUGUAAAUCGUCUGCAUGCCGCCGGGCGCCAUGCCUGCAGGUCGACUCUAGAAAACAUG”, the binding signal in the experiment with PUM1 PUF domain R1-RVV was 2.37 log2 enrichment (interaction score).
As to “GGCUAGAACUAGUGGAUCCCCCGGCGCCCGGCGGCUCGAGCCCGGGUAAGUGUAAAUUGUCUGCAUGCCGCCGGGCGCCAUGCCUGCAGGUCGACUCUAGAAAACAUG”, the binding signal with PUM1 PUF domain R1-YQR was 6.49 log2 enrichment (interaction score); in the experiment with PUM1 PUF domain R1-RVV it was 2.58 log2 enrichment (interaction score).
“GGCUAGAACUAGUGGAUCCCCCGGCGCCCGGCGGCUCGAGCCCGGGUAAGCGUAAAUAGUCUGCAUGCCGCCGGGCGCCAUGCCUGCAGGUCGACUCUAGAAAACAUG”: the binding signal with PUM1 PUF domain R8-RWV is 5.22 log2 enrichment (interaction score); with PUM1 PUF domain R8-KFP it was 3.9 log2 enrichment (interaction score).
In the case of “GGCUAGAACUAGUGGAUCCCCCGGCGCCCGGCGGCUCGAGCCCGGGUAAGUGUAAAUAGUCUGCAUGCCGCCGGGCGCCAUGCCUGCAGGUCGACUCUAGAAAACAUG”, the binding signal was 5.01 log2 enrichment (interaction score) in the experiment with PUM1 PUF domain R8-RWV; 3.39 log2 enrichment (interaction score) with PUM1 PUF domain R5-GQS; 3.71 log2 enrichment (interaction score) in the experiment with PUM1 PUF domain R3-DRL; 2.78 log2 enrichment (interaction score) in the experiment with PUM1 PUF domain R4-DFA; 6.56 log2 enrichment (interaction score) with PUM1 PUF domain R6-SFR; 4.88 log2 enrichment (interaction score) with PUM1 PUF domain R8-KFP.
“GGCUAGAACUAGUGGAUCCCCCGGCGCCCGGCGGCUCGAGCCCGGGUAAGUGUACAUAGUCUGCAUGCCGCCGGGCGCCAUGCCUGCAGGUCGACUCUAGAAAACAUG”: the binding signal in the experiment with PUM1 PUF domain R4-DFA is 6.02 log2 enrichment (interaction score).
“GGCUAGAACUAGUGGAUCCCCCGGCGCCCGGCGGCUCGAGCCCGGGUAAGUGUAAGUAGUCUGCAUGCCGCCGGGCGCCAUGCCUGCAGGUCGACUCUAGAAAACAUG”: the binding signal in the experiment with PUM1 PUF domain R3-SLE was 3.8 log2 enrichment (interaction score).
“GGCUAGAACUAGUGGAUCCCCCGGCGCCCGGCGGCUCGAGCCCGGGUAAGUUUAAAUAGUCUGCAUGCCGCCGGGCGCCAUGCCUGCAGGUCGACUCUAGAAAACAUG”: the binding signal is 4.74 log2 enrichment (interaction score) with PUM1 PUF domain R7-GVK and 4.38 log2 enrichment (interaction score) with PUM1 PUF domain R7-GTR.
For “GGCUAGAACUAGUGGAUCCCCCGGCGCCCGGCGGCUCGAGCCCGGGUAAGUGCAAAUAGUCUGCAUGCCGCCGGGCGCCAUGCCUGCAGGUCGACUCUAGAAAACAUG”, in the experiment with PUM1 PUF domain R6-SFR, the binding signal was 7.11 log2 enrichment (interaction score).
Regarding “GGCUAGAACUAGUGGAUCCCCCGGCGCCCGGCGGCUCGAGCCCGGGUAAGUGUGAAUAGUCUGCAUGCCGCCGGGCGCCAUGCCUGCAGGUCGACUCUAGAAAACAUG”, the binding signal is 2.15 log2 enrichment (interaction score) with PUM1 PUF domain R5-GQS and 2.38 log2 enrichment (interaction score) with PUM1 PUF domain R5-KHT.
